We go through 19 compounds from PubChem BioAssay (EPA / NIEHS).

Molecules are shown by their SMILES. Results filed as inconclusive are left out. Active and inactive are the calls of the source. The calls were made as follows, unless noted: active = hit-call score of the fitted dose curve at least 0.9, where 1 is the maximum; inconclusive = response in the unintended direction; inactive = score below 0.9.

Assay [1] concerns the target Myc proto-oncogene protein (Homo sapiens) (UniProt P01106). Put plainly: ATG_Myc_CIS: Attagene CIS-FACTORIAL HepG2 Assay for human Myelocytomatosis (Myc) Proto-Oncogene Transcription Factor (AID 2282990; active = hit-call score of the fitted dose curve at least 0.9, where 1 is the maximum; inactive = score below 0.9). The note with it: HepG2, Attagene cis-reporter transcription factor activity; actives raise or lower the signal. Put shortly:
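Cells of the HepG2 human liver line bear multiple cis-driven reporter transcription units. Reporter mRNA after 24 h exposure is reverse-transcribed, amplified, labelled and resolved by capillary electrophoresis, with gain- or loss-of-signal fitting relative to DMSO.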

Assay [2] in a line: ATG_Oct_MLP_CIS: Attagene CIS-FACTORIAL HepG2 Assay for human Octamer-Binding Transcription Factor (Oct) (AID 2282993; active = hit-call score of the fitted dose curve at least 0.9, where 1 is the maximum; inactive = score below 0.9). The following applies: HepG2 Attagene cis-factorial Oct reporter, mRNA; actives raise or lower the signal. Put shortly: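 HepG2 cells transiently transfected with cis-element-driven reporter transcription units (endogenous TF activity); 24 h compound exposure. Reporter mRNA quantified by RT-PCR, 6-FAM labelling, HpaI digestion and capillary electrophoresis; bidirectional fit versus DMSO baseline.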

In assay [3] the target is human Peroxisome Proliferator-activated Receptor delta (PPARd), PPARD (gene 5467) (UniProt Q03181). Put plainly: ATG_PPARd_TRANS: Attagene TRANS-FACTORIAL HepG2 Assay for human Peroxisome Proliferator-activated Receptor delta (PPARd) (AID 2283002). The gist of the method:
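Cell-based TRANS reporter: HepG2, transient MRTU transfection, 24 h exposure. Readout = reporter mRNA (RT-PCR/CE, 6-FAM). Gain-of-signal fit vs DMSO control.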

A short description of assay [4]: ATG_NRF2_ARE_CIS: Attagene CIS-FACTORIAL HepG2 Assay for human Nuclear Factor Erythroid 2 Related Factor 2 (NFR2) response to Antioxidant Response Elements (ARE) (AID 2282992; active = hit-call score of the fitted dose curve at least 0.9, where 1 is the maximum; inactive = score below 0.9;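 as to AC50: reporter mRNA level measured by RT-PCR and capillary electrophoresis fluorescence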). The following applies: HepG2 Attagene ARE/NRF2 reporter, transcription factor activity; actives raise or lower the signal. Put shortly: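 Endogenous transcription factor activity in human liver HepG2 cells is tracked via a cis-element-driven reporter within a multiplexed set. mRNA induction is read by RT-PCR and capillary electrophoresis after 24 h, with DMSO as baseline.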

In assay [5] the target is Nuclear receptor subfamily 1 group I member 2 (Homo sapiens) (UniProt O75469). Kind of assay: ATG_PXR_TRANS: Attagene TRANS-FACTORIAL HepG2 Assay for human Pregnane X Receptor (PXR) (AID 2283008). The gist of the method: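 HepG2 transfected (FuGene 6) with GAL4-UAS reporter units + PXR-Gal4 chimera; dosed 24 h. Total RNA → oligo(dT) RT → PCR → 6-FAM primer extension → HpaI cut → CE. Gain-of-signal vs DMSO.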
Nuclear receptor subfamily 1 group I member 2 (Homo sapiens), sequence (O75469 whole entry, looked up, the tested form may be a part): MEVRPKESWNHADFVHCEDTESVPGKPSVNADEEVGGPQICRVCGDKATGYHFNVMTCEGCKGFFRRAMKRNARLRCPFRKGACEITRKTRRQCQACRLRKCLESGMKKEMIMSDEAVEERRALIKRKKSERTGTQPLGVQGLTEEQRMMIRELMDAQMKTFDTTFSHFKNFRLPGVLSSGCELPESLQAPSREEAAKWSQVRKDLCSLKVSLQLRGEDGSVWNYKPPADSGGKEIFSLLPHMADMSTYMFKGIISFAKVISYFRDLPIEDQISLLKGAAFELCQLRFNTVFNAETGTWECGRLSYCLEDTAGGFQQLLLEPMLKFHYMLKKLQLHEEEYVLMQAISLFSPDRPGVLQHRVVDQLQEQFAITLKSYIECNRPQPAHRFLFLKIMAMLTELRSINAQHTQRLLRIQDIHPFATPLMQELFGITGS

The target in assay [6] is Retinoic acid receptor alpha (Homo sapiens) (UniProt P10276). Put plainly: ATG_RARa_TRANS: Attagene TRANS-FACTORIAL HepG2 Assay for human Retinoic Acid Receptor alpha (RARa) (AID 2283005). The gist of the method:
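Reporter transcripts, measured by RT-PCR with fluorescent labeling and capillary electrophoresis after 24 h dosing, reflect activity of an exogenous human RARa–GAL4 fusion in transiently transfected HepG2. Fitted for increase relative to DMSO.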

Assay [7] addresses human Peroxisome Proliferator-activated Receptor alpha (PPARa), PPARA (gene 5465) (UniProt Q07869). Put plainly: ATG_PPARa_TRANS: Attagene TRANS-FACTORIAL HepG2 Assay for human Peroxisome Proliferator-activated Receptor alpha (PPARa) (AID 2283001).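 As to AC50: potency for gain of reporter signal over DMSO so agonist or activator.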 The gist of the method: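 Reporter transcripts quantified by RT-PCR plus capillary electrophoresis after 24 h treatment, fitted upward relative to DMSO. Cells: human HepG2 transiently carrying multiple GAL4-UAS reporter units driven by NR-Gal4 chimeras.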

Assay [8] deals with human Retinoic Acid Receptor beta (RARb), RARB (gene 5915) (UniProt P10826). Kind of assay: ATG_RARb_TRANS: Attagene TRANS-FACTORIAL HepG2 Assay for human Retinoic Acid Receptor beta (AID 2283004). The gist of the method:
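Fluorescent capillary-electrophoresis detection of GAL4-UAS reporter mRNA defines the endpoint, with induction over DMSO-treated wells scored as activity. Transiently transfected human hepatoma HepG2 cells expressing exogenous NR–Gal4 proteins are exposed to test chemicals for 24 h.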

The target of assay [9] is Peroxisome proliferator-activated receptor gamma (Homo sapiens) (UniProt P37231). Kind of assay: ATG_PPARg_TRANS: Attagene TRANS-FACTORIAL HepG2 Assay for human Peroxisome Proliferator-activated Receptor-gamma (PPARg) (AID 2283007). Put shortly:
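Multiplexed reporter transcription units in HepG2, 24 h dosing, reporter transcripts quantified by fluorescent RT-PCR and capillary electrophoresis. Increase over DMSO scored.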

For assay [10], the target named is human Retinoic Acid Receptor gamma (RARg), RARG (gene 5916) (UniProt P13631). Kind of assay: ATG_RARg_TRANS: Attagene TRANS-FACTORIAL HepG2 Assay for human Retinoic Acid Receptor gamma (RARg) (AID 2283009). Put shortly: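 TRANS format measured activity of exogenous NR-GAL4 fusion (RARg) in transfected HepG2 liver cells after 24 h dosing. Induced reporter RNA was detected by RT-PCR/capillary electrophoresis fluorescence, analysed in the positive direction against DMSO.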
human Retinoic Acid Receptor gamma (RARg), RARG (gene 5916), sequence (P13631 whole entry, looked up, the tested form may be a part): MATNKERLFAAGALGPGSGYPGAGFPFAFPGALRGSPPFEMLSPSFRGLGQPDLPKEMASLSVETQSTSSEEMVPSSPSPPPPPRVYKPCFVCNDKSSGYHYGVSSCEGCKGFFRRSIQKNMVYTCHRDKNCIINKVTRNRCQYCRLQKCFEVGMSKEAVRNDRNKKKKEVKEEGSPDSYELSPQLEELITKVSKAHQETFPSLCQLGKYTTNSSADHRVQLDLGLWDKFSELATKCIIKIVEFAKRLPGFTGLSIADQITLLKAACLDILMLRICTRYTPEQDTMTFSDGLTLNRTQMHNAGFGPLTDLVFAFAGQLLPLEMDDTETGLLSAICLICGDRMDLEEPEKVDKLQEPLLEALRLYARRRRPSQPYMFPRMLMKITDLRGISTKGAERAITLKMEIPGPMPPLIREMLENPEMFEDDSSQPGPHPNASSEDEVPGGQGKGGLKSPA

Assay [11] concerns the target human RAR-related Orphan Receptor gamma (RORg), RORC (gene 6097) (UniProt P51449). Kind of assay: ATG_RORg_TRANS: Attagene TRANS-FACTORIAL HepG2 Assay for human RAR-related Orphan Receptor gamma (RORg) (AID 2283011). The gist of the method: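 Chimeric RORg-Gal4 transactivation in transfected HepG2; 24 h exposure; RT-PCR/capillary electrophoresis readout of reporter mRNA, DMSO baseline.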

Assay [12] addresses Cellular tumor antigen p53 (Homo sapiens) (UniProt P04637). Kind of assay: ATG_p53_CIS: Attagene CIS-FACTORIAL HepG2 Assay for human p53 Transcription Factor (AID 2282994; active = hit-call score of the fitted dose curve at least 0.9, where 1 is the maximum; inactive = score below 0.9). The note with it: HepG2 p53 cis-element reporter, Attagene mRNA; actives raise or lower the signal. Put shortly: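 Steps: transfect HepG2 with multiplexed cis reporter constructs; dose chemicals 24 h; extract RNA, reverse-transcribe, PCR-amplify reporter sequences; FAM-label, HpaI-digest, resolve fragments by CE. Activity fitted both directions relative to DMSO.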

Assay [13] concerns the target human RAR-related Orphan Receptor beta (RORb), RORB (gene 6096) (UniProt Q92753). Kind of assay: ATG_RORb_TRANS: Attagene TRANS-FACTORIAL HepG2 Assay for human RAR-related Orphan Receptor beta (RORb) (AID 2283010). Put shortly:
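Transfect HepG2 with multiple GAL4-UAS reporter transcription units; dose chemicals for 24 h; isolate RNA, reverse-transcribe and PCR-amplify reporter sequences; label, digest and resolve fragments by capillary electrophoresis; fit increases relative to DMSO.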

Assay [14] can be described thus: BSK_3C_TissueFactor: BioMAP Diversity Plus: 3C Assay for Tissue Factor Biomarker Activity (AID 2282997; active = hit-call score of the fitted dose curve at least 0.9, where 1 is the maximum; inactive = score below 0.9). The following applies: BioMAP 3C HUVEC, tissue factor biomarker readout; actives raise or lower the signal. The gist of the method: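 In this endothelial system, HUVEC are treated for 24 h and Tissue Factor is assessed by ELISA, normalised to DMSO.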
Assay [15] in a line: BSK_3C_uPAR: BioMAP Diversity Plus: 3C Assay for Urokinase-type plasminogen activator receptor (uPAR) Biomarker Activity (AID 2282998; active = hit-call score of the fitted dose curve at least 0.9, where 1 is the maximum; inactive = score below 0.9). The following applies: BioMAP 3C HUVEC, uPAR biomarker ELISA; actives raise or lower the signal. Put shortly: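 Primary human umbilical vein endothelial cells, 3C system; surface uPAR measured by ELISA 24 h after dosing. Cytotoxicity via SRB total protein in parallel cultures; bidirectional fit against DMSO.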
(In general: ELISA stands for enzyme-linked immunosorbent assay.)

The nature of assay [16]: BSK_3C_VCAM1: BioMAP Diversity Plus: 3C Assay for Vascular cell adhesion molecule 1 (VCAM1) Biomarker Activity (AID 2282999; active = hit-call score of the fitted dose curve at least 0.9, where 1 is the maximum; inactive = score below 0.9). The note with it: BioMAP 3C HUVEC, VCAM1 ELISA, cytokine-stimulated; actives raise or lower the signal. The gist of the method: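 Activity fitted in both directions relative to DMSO, with ELISA measurement of the surface marker on primary HUVEC (3C) at 24 h post-treatment; parallel SRB staining (0.1% SRB, TCA-fixed, 560 nm) flagged overt cytotoxicity.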

The nature of assay [17]: BSK_4H_Eotaxin3: BioMAP Diversity Plus: 4H Assay for Eotaxin 3 Biomarker Activity (AID 2283000; active = hit-call score of the fitted dose curve at least 0.9, where 1 is the maximum; inactive = score below 0.9;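 also: CCL26 protein level quantified by ELISA in parallel with SRB cytotoxicity check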). The following applies: primary human endothelial cells (HUVEC); actives raise or lower the signal. The gist of the method:
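ELISA quantitation of CCL26 (Eotaxin-3) protein from chemically dosed human vascular endothelial cells at 24 h; increases and decreases both scored relative to DMSO-treated baseline.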

Read-out in assay [18]: Intercellular Adhesion Molecule 1 (ICAM1), ICAM1 (gene 3383)
Kind of assay: BSK_3C_ICAM1: BioMAP Diversity Plus: 3C Assay for Intercellular Adhesion Molecule 1 (ICAM1) Biomarker Activity (AID 2283003; active = hit-call score of the fitted dose curve at least 0.9, where 1 is the maximum; inactive = score below 0.9). The following applies: primary human endothelial cells (HUVEC); actives raise or lower the signal. Put shortly: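 Chemicals are dosed onto primary human umbilical vein endothelium (3C system). After 24 h, ICAM-1 is measured by ELISA, and responses are fitted bidirectionally relative to DMSO.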

The nature of assay [19]: BSK_3C_Proliferation: Cell Proliferation Assessment in the BioMAP Diversity Plus: 3C Assay (AID 2283006; active = hit-call score of the fitted dose curve at least 0.9, where 1 is the maximum; inactive = score below 0.9). The note with it: primary human endothelial cells (HUVEC). Put shortly: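 Cells (human umbilical vein endothelial, sub-confluent) receive test chemical; after 48 h they are fixed in 10% trichloroacetic acid, stained with 0.1% SRB and read at 560 nm. Activity is referenced to DMSO, fitting increases and decreases.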

human RAR-related Orphan Receptor beta (RORb), RORB (gene 6096), sequence (Q92753 whole entry, looked up, the tested form may be a part): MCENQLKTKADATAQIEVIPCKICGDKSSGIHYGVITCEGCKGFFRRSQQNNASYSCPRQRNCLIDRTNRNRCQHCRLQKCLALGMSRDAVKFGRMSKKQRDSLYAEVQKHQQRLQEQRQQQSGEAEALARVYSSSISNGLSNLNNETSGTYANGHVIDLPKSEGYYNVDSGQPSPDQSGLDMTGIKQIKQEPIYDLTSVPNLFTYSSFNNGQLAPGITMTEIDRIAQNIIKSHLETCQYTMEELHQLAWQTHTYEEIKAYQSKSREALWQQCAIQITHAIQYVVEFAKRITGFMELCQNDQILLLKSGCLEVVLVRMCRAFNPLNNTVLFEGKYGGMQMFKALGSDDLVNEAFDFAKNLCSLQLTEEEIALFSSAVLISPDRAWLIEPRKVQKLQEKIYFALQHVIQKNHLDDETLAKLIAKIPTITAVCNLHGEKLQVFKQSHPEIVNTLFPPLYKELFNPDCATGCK
human Retinoic Acid Receptor beta (RARb), RARB (gene 5915), sequence (P10826 whole entry, looked up, the tested form may be a part): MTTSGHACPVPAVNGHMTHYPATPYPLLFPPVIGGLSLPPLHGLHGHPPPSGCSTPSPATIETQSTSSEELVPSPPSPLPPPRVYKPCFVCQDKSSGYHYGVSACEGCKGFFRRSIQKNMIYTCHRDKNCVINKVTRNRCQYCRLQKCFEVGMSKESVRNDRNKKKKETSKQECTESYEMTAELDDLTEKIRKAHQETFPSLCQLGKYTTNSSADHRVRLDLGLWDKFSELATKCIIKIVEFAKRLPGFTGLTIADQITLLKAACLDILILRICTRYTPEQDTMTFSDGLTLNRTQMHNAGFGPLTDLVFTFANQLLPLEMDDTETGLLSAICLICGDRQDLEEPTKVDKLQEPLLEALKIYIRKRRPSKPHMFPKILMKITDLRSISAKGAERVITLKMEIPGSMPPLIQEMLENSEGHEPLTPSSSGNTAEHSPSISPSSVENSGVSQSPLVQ
Myc proto-oncogene protein (Homo sapiens), sequence (P01106 whole entry, looked up): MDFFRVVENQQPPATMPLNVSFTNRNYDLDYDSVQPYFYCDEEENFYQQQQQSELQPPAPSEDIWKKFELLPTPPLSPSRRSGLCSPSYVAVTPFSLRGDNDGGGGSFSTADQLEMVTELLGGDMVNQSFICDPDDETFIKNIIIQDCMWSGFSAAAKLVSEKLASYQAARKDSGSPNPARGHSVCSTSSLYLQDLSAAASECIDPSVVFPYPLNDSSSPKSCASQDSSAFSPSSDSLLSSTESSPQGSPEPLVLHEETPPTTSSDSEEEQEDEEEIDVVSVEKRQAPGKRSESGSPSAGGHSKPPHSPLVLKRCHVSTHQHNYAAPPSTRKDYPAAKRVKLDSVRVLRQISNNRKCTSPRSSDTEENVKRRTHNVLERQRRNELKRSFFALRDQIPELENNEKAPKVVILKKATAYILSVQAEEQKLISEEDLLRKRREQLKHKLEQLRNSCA
Cellular tumor antigen p53 (Homo sapiens), sequence (P04637 whole entry, looked up, the tested form may be a part): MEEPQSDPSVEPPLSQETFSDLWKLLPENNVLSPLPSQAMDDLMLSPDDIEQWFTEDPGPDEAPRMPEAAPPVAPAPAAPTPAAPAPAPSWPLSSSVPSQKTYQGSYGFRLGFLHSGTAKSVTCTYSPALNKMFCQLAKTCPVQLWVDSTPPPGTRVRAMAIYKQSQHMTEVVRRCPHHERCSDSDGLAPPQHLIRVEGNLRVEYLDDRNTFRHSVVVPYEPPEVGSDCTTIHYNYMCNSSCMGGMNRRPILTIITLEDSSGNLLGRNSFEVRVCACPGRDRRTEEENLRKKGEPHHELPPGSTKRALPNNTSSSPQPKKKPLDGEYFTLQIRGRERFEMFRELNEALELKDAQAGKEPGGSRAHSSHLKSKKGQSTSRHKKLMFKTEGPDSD
Retinoic acid receptor alpha (Homo sapiens), sequence (P10276 whole entry, looked up, the tested form may be a part): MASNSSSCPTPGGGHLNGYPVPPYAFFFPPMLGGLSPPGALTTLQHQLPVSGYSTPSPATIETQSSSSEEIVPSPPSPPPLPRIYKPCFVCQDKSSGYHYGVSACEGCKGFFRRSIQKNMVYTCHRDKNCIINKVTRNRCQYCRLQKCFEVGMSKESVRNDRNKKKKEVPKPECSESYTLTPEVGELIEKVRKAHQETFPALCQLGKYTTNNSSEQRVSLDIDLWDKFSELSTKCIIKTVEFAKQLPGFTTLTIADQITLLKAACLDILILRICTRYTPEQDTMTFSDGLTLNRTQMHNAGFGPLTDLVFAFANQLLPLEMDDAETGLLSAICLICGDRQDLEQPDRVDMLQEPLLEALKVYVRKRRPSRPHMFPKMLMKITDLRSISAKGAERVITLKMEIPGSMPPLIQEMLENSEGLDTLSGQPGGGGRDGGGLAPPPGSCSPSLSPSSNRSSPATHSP
human Peroxisome Proliferator-activated Receptor alpha (PPARa), PPARA (gene 5465), sequence (Q07869 whole entry, looked up, the tested form may be a part): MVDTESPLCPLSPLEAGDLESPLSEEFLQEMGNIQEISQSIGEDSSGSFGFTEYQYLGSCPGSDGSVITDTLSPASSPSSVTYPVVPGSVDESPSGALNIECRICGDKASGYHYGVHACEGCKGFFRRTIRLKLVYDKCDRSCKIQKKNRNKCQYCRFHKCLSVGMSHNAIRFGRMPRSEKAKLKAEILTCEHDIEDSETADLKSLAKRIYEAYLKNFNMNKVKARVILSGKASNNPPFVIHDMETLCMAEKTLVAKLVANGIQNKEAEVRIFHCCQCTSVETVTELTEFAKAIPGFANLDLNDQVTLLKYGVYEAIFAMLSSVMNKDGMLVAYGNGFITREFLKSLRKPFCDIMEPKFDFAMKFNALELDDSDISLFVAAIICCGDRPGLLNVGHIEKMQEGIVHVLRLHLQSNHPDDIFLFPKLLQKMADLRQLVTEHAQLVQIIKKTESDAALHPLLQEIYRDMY
human RAR-related Orphan Receptor gamma (RORg), RORC (gene 6097), sequence (P51449 whole entry, looked up, the tested form may be a part): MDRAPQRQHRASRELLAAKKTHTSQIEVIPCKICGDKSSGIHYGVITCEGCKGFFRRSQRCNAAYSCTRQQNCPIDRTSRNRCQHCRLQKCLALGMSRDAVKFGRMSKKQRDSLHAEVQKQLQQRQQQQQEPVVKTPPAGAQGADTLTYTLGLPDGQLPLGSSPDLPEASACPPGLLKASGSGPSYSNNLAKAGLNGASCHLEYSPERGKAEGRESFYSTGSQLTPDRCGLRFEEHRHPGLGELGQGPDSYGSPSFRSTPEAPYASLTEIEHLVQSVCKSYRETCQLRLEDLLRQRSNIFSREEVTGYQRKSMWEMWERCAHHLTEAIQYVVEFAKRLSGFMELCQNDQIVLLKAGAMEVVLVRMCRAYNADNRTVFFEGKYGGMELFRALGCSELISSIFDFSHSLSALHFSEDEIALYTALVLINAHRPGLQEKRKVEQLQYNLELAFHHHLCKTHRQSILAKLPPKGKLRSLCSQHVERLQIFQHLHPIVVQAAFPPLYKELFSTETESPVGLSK
human Peroxisome Proliferator-activated Receptor delta (PPARd), PPARD (gene 5467), sequence (Q03181 whole entry, looked up): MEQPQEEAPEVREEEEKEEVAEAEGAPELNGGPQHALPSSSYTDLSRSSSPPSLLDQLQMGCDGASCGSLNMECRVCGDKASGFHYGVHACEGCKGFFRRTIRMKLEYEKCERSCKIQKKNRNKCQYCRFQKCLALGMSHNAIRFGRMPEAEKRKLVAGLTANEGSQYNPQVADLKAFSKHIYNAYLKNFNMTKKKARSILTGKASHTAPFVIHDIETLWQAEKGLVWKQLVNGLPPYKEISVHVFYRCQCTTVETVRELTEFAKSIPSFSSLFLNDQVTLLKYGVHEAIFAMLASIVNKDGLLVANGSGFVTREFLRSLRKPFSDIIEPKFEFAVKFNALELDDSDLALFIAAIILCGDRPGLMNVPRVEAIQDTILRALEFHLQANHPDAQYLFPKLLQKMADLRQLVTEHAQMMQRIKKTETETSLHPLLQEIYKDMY

`O=Cc1ccccc1S(=O)(=O)O`: the call in assay [1], in [2] and in [3] was inactive.

For the compound `CCCC(=O)C(CC)Sc1ccoc1C` (configuration not stated), the compound was classed as inactive in assay [1] and in assay [2]. Further, the half-maximal activity concentration (AC50) (usually the midpoint of the concentration-response curve, whichever way the signal moves) in [4] is 27.7 µM (active); in assay [5], 9.72 µM (active).

As for `NC1CCCCC1N` (configuration not stated), the compound was classed as inactive in assay [1], in assay [4], in assay [2], in assay [3], in [6] and in assay [5].

On to `CCCCCCC(O)CCCCCCCCCCC(=O)O` (configuration not stated), for which the compound was called inactive in assay [1], in assay [8], in assay [6], in [5] and in [10]. In addition, the AC50 in assay [4] is 27.3 µM (active); in [7], 5.01 µM (active); in assay [3], 12.1 µM (active); in [9], 14.2 µM (active).

On to `CCCCCCC(=O)c1ccccc1`, for which the compound was called inactive in assay [1], in assay [2], in [7] and in assay [3]. Further, the AC50 was 121 µM (active) in [4], 42.8 µM (active) in assay [9] and 59.2 µM (active) in [5].

Regarding `CS(=O)(=O)c1ccc(Cl)cc1`, the outcome in assay [1], in [4], in assay [2], in assay [3], in [5] and in assay [11] was inactive.

Turning to `OCc1ccc(Cl)cc1Cl`, the result in assay [1], in assay [4], in [2], in [7], in assay [3] and in [6] was inactive.

Take `CC[N+](C)(CC)CC`: the call in assay [1], in assay [2], in assay [12], in [7], in assay [6] and in [9] was inactive. For the same compound, the call in assay [5] and in assay [10] was inactive.

As for `Nc1ccc(N)c2c1C(=O)c1ccccc1C2=O`, the outcome in [1], in [3], in [8], in [5], in assay [10] and in assay [13] was inactive. The figures for the AC50 in assay [4], in assay [2] and in assay [9] were 5.63 µM (active), 3.47 µM (active) and 11.3 µM (active), respectively.

Turning to `C=CCCCCCCCCCC`, the compound was called inactive in [1], in assay [4], in [2], in [3], in assay [9] and in assay [13]. Further, the result in assay [11] was inactive.

Consider `CC/C=C\CCOC(=O)CC`, for which the result in assay [1], in assay [4], in assay [12], in assay [7] and in assay [5] was inactive.

For `COC(C)(C)CC(C)=O`, the compound was classed as inactive in [1], in assay [2], in [12], in assay [3] and in [5].

`COC(=O)C=C(C)CCC=C(C)C`: the result in assay [1], in [12] and in [3] was inactive. In addition, the AC50 was 36.1 µM (active) in [4], 44.5 µM (active) in assay [9] and 4.9 µM (active) in [5].

As for `CCCC(=O)c1ccccc1`, the compound was called inactive in assay [1], in assay [4], in [9], in assay [13] and in assay [11].

In the case of `CCCCCCOCCOCCO`, the call in assay [1], in assay [4], in assay [2], in assay [3], in assay [9] and in assay [5] was inactive. The call in [10] was inactive.

As to `COC(=O)Nc1ccc(Cl)c(Cl)c1`, the compound was called inactive in [1], in assay [2], in assay [7], in assay [3] and in assay [5]. Further, the AC50 in assay [4] was 100 µM (active); in [9], 27.4 µM (active).

For `CCCC[P+](CCCC)(CCCC)CCCC`, the outcome in assay [1], in [4], in [12], in assay [6], in assay [5] and in assay [11] was inactive.

With `CS(=O)(=O)OCCCCOS(C)(=O)=O`, the outcome in assay [1], in [4], in [12], in assay [14], in assay [15] and in [16] was inactive. In addition, the result in assay [17], in assay [3], in assay [18], in assay [6], in assay [19] and in assay [9] was inactive. Also, the result in assay [13] and in [11] was inactive.

Take `C=CCN(CC=C)CC=C`: the outcome in assay [1], in assay [4], in assay [2], in [8], in assay [5] and in assay [13] was inactive. The outcome in assay [11] was inactive.
